Source: PubChem BioAssay
GLP-1R agonist = qHTS of GLP-1 Receptor Agonists; HEK293 GLP-1R CRE-luciferase, luminescence, 4-6 h; cells express a hypersensitive GLP-1R form; 380,000 tested, 0.007% active; Potency, µM (doses to about 45.6 µM), most hits filed as activators
Target sequence (P43220 whole entry, looked up): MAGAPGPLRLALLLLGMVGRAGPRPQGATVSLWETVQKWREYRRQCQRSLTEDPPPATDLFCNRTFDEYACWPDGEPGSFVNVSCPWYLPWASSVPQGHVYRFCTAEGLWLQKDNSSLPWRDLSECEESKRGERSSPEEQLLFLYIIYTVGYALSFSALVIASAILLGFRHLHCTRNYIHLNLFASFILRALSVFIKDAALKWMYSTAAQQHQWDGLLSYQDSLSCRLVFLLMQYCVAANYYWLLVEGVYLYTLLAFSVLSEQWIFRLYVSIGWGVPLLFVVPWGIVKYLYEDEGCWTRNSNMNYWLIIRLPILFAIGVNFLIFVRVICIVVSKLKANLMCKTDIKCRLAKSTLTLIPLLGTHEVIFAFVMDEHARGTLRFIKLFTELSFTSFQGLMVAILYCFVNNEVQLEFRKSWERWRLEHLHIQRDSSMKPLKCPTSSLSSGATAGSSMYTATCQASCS
GLP1R inv ag = qHTS of GLP-1 Receptor Inverse Agonists (Inhibition Mode); Potency, µM (top dose mostly 38.3 µM), actives largely listed as inhibitors; HEK293 GLP-1R CRE-luciferase, luminescence, 24 h; GLP-1R form is constitutively active; 410,000 tested, 1.6% active; Glucagon-like peptide 1 receptor (Homo sapiens), P43220; further: nearly all actives have a fitted effect of over 55% in size
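HEK293 cells stably co-expressing a cAMP-responsive luciferase reporter and constitutively active GLP-1R were seeded, incubated 12 h, then exposed to compounds for 24 h at 37 C. Luminescence was read 12 min after detection reagent; inverse agonists lower signal.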
HEK293 tox = qHTS of GLP-1 Receptor Inverse Agonists: Cytotox Screen; HEK293 cAMP-luciferase reporter cells, luminescence, 24 h; Potency, µM (top dose mostly 38.3 µM), most hits filed as inhibitors; 410,000 tested, 0.13% active; AID 624418, 2012;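 further: loss of luciferase light is scored as toxicity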
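Luminescence readout: signal drop marks cytotoxicity. Plated cells grew 12 h at 37 °C, 5% CO2, received 23 nL compound for 24 h, then got luciferase reagent, read after 12 min at RT.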
Hits are given with their value. A selection: hits, their analogues and other compounds. The true share with any hit is near 1.7%. The call rests on the fitted dose curve; in most records, active means well fitted curve in the direction sought with a large enough effect; inconclusive means small, poorly fitted or top-dose-only effect, or another doubt; inactive means no such curve, though single readings can be large; an effect the other way counts as inactive or inconclusive.

Screening CCOC(=O)N1CCN(S(=O)(=O)N2CCCC(C(=O)NCCc3ccc(Cl)cc3)C2)CC1 (stereo not drawn) returned GLP-1R agonist inactive, GLP1R inv ag inconclusive and HEK293 tox inconclusive.
O=C(Cn1ccn(-c2ccc(F)c(F)c2)c(=O)c1=O)c1ccc(F)cc1 was read as GLP1R inv ag inactive and HEK293 tox inactive.
`CCc1ccccc1NC(=O)Cn1c(=O)n(Cc2ccc(OC)cc2)c(=O)c2oc3ccccc3c21` gave GLP1R inv ag inactive and HEK293 tox inactive.
Screening O=C(CSc1nnc(-c2ccccc2)o1)Nc1ccccc1F returned GLP-1R agonist inactive, GLP1R inv ag inconclusive and HEK293 tox inactive.
Screening CSc1nc(-c2ccccc2)nc(N2CCCC2)c1C(C)=O returned GLP-1R agonist inactive, GLP1R inv ag inactive and HEK293 tox inactive.
Screening Cc1cc(C)c(C)c(S(=O)(=O)N2CCC(C(=O)N3CCN(c4ccc(F)cc4)CC3)CC2)c1C returned GLP-1R agonist inactive, GLP1R inv ag 5µM and HEK293 tox inactive.
`Cc1c(C(=O)OCC(=O)N2CCCC(C)C2)oc2ccccc12` (stereo not drawn) gave GLP-1R agonist inactive, GLP1R inv ag 10µM and HEK293 tox inactive.
Screening Cc1ccccc1C(=O)Nc1nnc(CC(=O)N/N=C/c2ccncc2)s1 returned GLP-1R agonist inactive, GLP1R inv ag inactive and HEK293 tox inconclusive.
`COc1ccc(CCNc2nc3cc(OC)c(OC)cc3c3nc(-c4cccnc4)nn23)cc1OC` gave GLP1R inv ag inactive and HEK293 tox inactive.
CCN(CC(=O)Nc1ccc(NC(C)=O)cc1)C(=O)COc1ccc(C(=O)c2ccccc2)cc1 was read as GLP-1R agonist inactive, GLP1R inv ag inactive and HEK293 tox inactive.
For CCOc1ccccc1NC(=O)c1c(NCc2sccc2C)sc2c1CCCCC2 the results were GLP1R inv ag inactive and HEK293 tox inactive.
For Cc1ccc(NC(=O)CN(C)C(=O)Cc2ccc(Cl)c(Cl)c2)cc1 the results were GLP-1R agonist inactive, GLP1R inv ag 7.94µM and HEK293 tox inactive.
`CCc1nc2ccc(C(=O)N(C)CC(=O)Nc3ccc(Cl)c(C(F)(F)F)c3)cc2nc1CC` gave GLP-1R agonist inactive, GLP1R inv ag 8.9µM and HEK293 tox inconclusive.
For CCOC(=O)C1CCCN(C(=O)c2ccc(SC(F)(F)F)cc2)CC1 (stereo not drawn) the results were GLP-1R agonist inactive, GLP1R inv ag inactive and HEK293 tox inactive.
For NC[C@@H]1O[C@@H](O[C@H]2[C@@H](O)[C@H](O[C@@H]3[C@@H](O)[C@@H](N)C[C@H](N)[C@H]3O[C@H]3O[C@H](CN)[C@@H](O)[C@@H](O)[C@H]3N)O[C@H]2CO)[C@H](N)[C@@H](O)[C@@H]1O the results were GLP-1R agonist inactive.
For CCCNC(=O)C1(C)CCCN(Cc2ccccc2-c2ccccc2)C1 (stereo not drawn) the results were GLP-1R agonist inactive, GLP1R inv ag inactive and HEK293 tox inactive.
For CCc1ccc(-c2n[nH]nc2C2=CC(=O)C[C@H](c3ccc(F)cc3)C2)cc1 the results were GLP-1R agonist inactive, GLP1R inv ag 8.91µM and HEK293 tox inactive.
COc1ccc(C(CNC(=O)c2oc3c(Cl)cccc3c2C)N2CCCC2)cc1 (stereo not drawn) was read as GLP-1R agonist inactive, GLP1R inv ag 10µM and HEK293 tox inconclusive.
Screening Cc1onc(-c2c(F)cccc2Cl)c1C(=O)N1CCOC12CCCCC2 returned GLP-1R agonist inactive, GLP1R inv ag inactive and HEK293 tox inactive.
Cc1ccc(NS(=O)(=O)c2ccc(OCC(=O)Nc3cccc([N+](=O)[O-])c3)c(C)c2)cc1 was read as GLP-1R agonist inactive, GLP1R inv ag 10µM and HEK293 tox inactive.
Screening COc1cccc(C2NC(=S)NC3=C2CCc2ccccc23)c1 (stereo not drawn) returned GLP-1R agonist inactive, GLP1R inv ag inconclusive and HEK293 tox 4µM.
Screening O=C1Cc2cc(NS(=O)(=O)c3cc(F)ccc3F)cc3c2N1CCC3 returned GLP-1R agonist inactive, GLP1R inv ag inactive and HEK293 tox inactive.
For COc1ccc(NC(=O)c2nc(SC)ncc2Cl)cc1 the results were GLP-1R agonist inactive, GLP1R inv ag inactive and HEK293 tox inactive.
CCCC[C@@H]1CNC(=S)N1CCc1cccc2ccccc12 was read as GLP-1R agonist inactive, GLP1R inv ag 3.5µM and HEK293 tox inactive.
CC(=C/c1ccc(C(C)C)cc1)/C=N/NC(=O)Cn1nc(C)cc1C was read as GLP-1R agonist inactive, GLP1R inv ag inconclusive and HEK293 tox inactive.
`Cc1ccc(S(=O)(=O)N(C)c2ccc(OCC(=O)NCC3(N(C)C)CCCCC3)cc2)cc1` gave GLP-1R agonist inactive, GLP1R inv ag 11µM and HEK293 tox inactive.
Screening COc1ccc(Cl)cc1NC(=O)c1cc2ccc3ccc(C)[nH]c3c2n1 returned GLP-1R agonist inactive, GLP1R inv ag inconclusive and HEK293 tox inactive.
O=[N+]([O-])c1cc(C(F)(F)F)ccc1N1CCC(O)CC1 was read as GLP-1R agonist inactive, GLP1R inv ag inactive and HEK293 tox inactive.
O=C(CCSCc1cnn(-c2ccccc2)c1-n1cccc1)NCc1ccccc1F was read as GLP1R inv ag inconclusive and HEK293 tox inactive.
`CCc1ccc(C(=O)c2cn(CC(=O)Nc3cc(OC)ccc3OC)c3ccc(C)cc3c2=O)cc1` gave GLP-1R agonist inactive, GLP1R inv ag inactive and HEK293 tox inactive.
Screening CCCn1c(NC(=O)c2ccc(C)cc2)nc2ccccc21 returned GLP-1R agonist inactive, GLP1R inv ag inconclusive and HEK293 tox inactive.
CC(C)(C)c1cc(C(=O)NNC(=O)Nc2cccc(Cl)c2)n(Cc2ccccc2)n1 was read as GLP-1R agonist inactive, GLP1R inv ag 5µM and HEK293 tox inactive.
`Cc1cc(C(=O)N/N=C/c2ccc(OCc3ccccc3)cc2)c(C)o1` gave GLP-1R agonist inactive, GLP1R inv ag 11µM and HEK293 tox inactive.
Screening COCCNC(=O)C1CCCN(C(=O)c2ccnc(Cl)c2)CC1 (stereo not drawn) returned GLP-1R agonist inactive, GLP1R inv ag inactive and HEK293 tox inactive.
Screening O=Cc1ccc(Oc2cc(-c3ccccc3)nc(-c3ccccc3)n2)cc1 returned GLP-1R agonist inactive, GLP1R inv ag inactive and HEK293 tox inactive.
Screening CCCCNC(=O)c1ccccc1NC(=O)CCSc1ccccc1 returned GLP-1R agonist inactive, GLP1R inv ag 10µM and HEK293 tox inactive.
O=C(c1ccc(Cl)c(Cl)c1)N(Cc1ccco1)c1ccc(O)cc1 was read as GLP-1R agonist inactive, GLP1R inv ag 11µM and HEK293 tox inactive.
For Cc1ccc2c(c1)nc(SCC(O)c1ccc(Br)cc1)n2C (stereo not drawn) the results were GLP1R inv ag inactive and HEK293 tox inactive.
Screening COC(=O)CNC(c1ccccc1)c1cc(Br)ccc1NC(C)=O (stereo not drawn) returned GLP-1R agonist inactive, GLP1R inv ag inactive and HEK293 tox inactive.
For O=C(c1ccc(Cl)c(S(=O)(=O)N2CCc3ccccc32)c1)N1CCN(c2ccccc2O)CC1 the results were GLP-1R agonist inactive, GLP1R inv ag inconclusive and HEK293 tox inactive.
For CCCCCn1c(CCCNC(=O)c2ccc(Cl)cc2)nc2ccccc21 the results were GLP1R inv ag inactive and HEK293 tox inactive.
